Laboratory results: PubChem BioAssay (EPA / NIEHS)
Results filed as inconclusive are left out. Calls of active or inactive are those of the source. The calls were made as follows: active = hit-call score of the fitted dose curve at least 0.9, where 1 is the maximum; inconclusive = response in the unintended direction; inactive = score below 0.9.

Experiments:
AR (gene 367) = AR (gene 367) (UniProt P10275); experiment: ACEA_AR_antagonist_80hr: ACEA Biosciences xCELLigence Real-Time Cell Analysis on Androgen Receptor Antagonism for Proliferation (AID 2283787);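 also: 22Rv1 human prostate cancer cells with growth followed by electrical impedance; hits lower the impedance growth signal relative to DMSO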
Summary of the method: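 22Rv1 cells in assay medium, growth tracked by electrical impedance; compounds eight-point 1:4 dilutions from 100 uM final, duplicate plates. Endpoint at 80 h; loss of signal versus DMSO.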

[1] = biological target: Estrogen receptor beta (Homo sapiens) (UniProt Q92731); experiment: ATG_hERb_XSP1: Attagene TRANS-FACTORIAL Multi-Species (XSP1) HepG2 Assay for human Estrogen Receptor (ESR2) (AID 2283788)
Summary of the method: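 HepG2 cells transiently transfected with GAL4-UAS multiplexed reporter units, 3 nM 6-alpha-fluorotestosterone present; 24 h exposure. Reporter mRNA measured by RT-PCR, fluorescent labelling and capillary electrophoresis; gain of signal fitted against DMSO.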

[2] = biological target: GAL4 Transcription Factor (Internal Marker), GAL4 (gene 855828) (UniProt P04386); experiment: ATG_GAL4_XSP1: Attagene TRANS-FACTORIAL Multi-Species (XSP1) HepG2 Assay for GAL4 Transcription Factor (Internal Marker) (AID 2283789)
Summary of the method: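 HepG2 cells transiently transfected with multiplexed GAL4-UAS reporter units were exposed for 24 h with 3 nM 6-alpha-fluorotestosterone present. Reporter mRNA was quantified by RT-PCR, FAM labelling, HpaI digestion and capillary electrophoresis; background-control readout, gain-of-signal versus DMSO.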

[3] = ATG_M_19_XSP1: Attagene TRANS-FACTORIAL Multi-Species (XSP1) HepG2 Assay for M19 Transcription Factor (Internal Marker) (AID 2283798)
Summary of the method: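 HepG2 cells transiently transfected with multiplexed GAL4-UAS reporter units, dosed 24 h with 3 nM 6-alpha-fluorotestosterone present for partial AR stimulation. Reporter mRNA measured by RT-PCR with capillary electrophoresis; gain-of-signal fitted relative to DMSO.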

[4] = ATG_M_32_XSP1: Attagene TRANS-FACTORIAL Multi-Species (XSP1) HepG2 Assay for M32 Transcription Factor (Internal Marker) (AID 2283799)
Summary of the method: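 HepG2 cells transiently transfected with multi-species TRANS reporter units, dosed 24 h with 3 nM 6-alpha-fluorotestosterone present. Internal-marker reporter mRNA quantified by RT-PCR and capillary electrophoresis; positive-direction fit versus DMSO.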

[5] = biological target: Peroxisome proliferator-activated receptor gamma (Homo sapiens) (UniProt P37231); experiment: ATG_hPPARg_XSP1: Attagene TRANS-FACTORIAL Multi-Species (XSP1) HepG2 Assay for human Peroxisome Proliferator-activated Receptor gamma (PPARg) (AID 2283800)
Summary of the method: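 HepG2 cells transiently transfected with GAL4-UAS reporter units carrying chimeric NR-Gal4 proteins; 3 nM 6-alpha-fluorotestosterone present. After 24 h dosing, reporter mRNA quantified by RT-PCR and capillary electrophoresis; gain of signal relative to DMSO.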

[6] = system: zebrafish Peroxisome Proliferator-activated Receptor gamma (PPARg), gene 557037; experiment: ATG_zfPPARg_XSP1: Attagene TRANS-FACTORIAL Multi-Species (XSP1) HepG2 Assay for zebrafish Peroxisome Proliferator-activated Receptor gamma (PPARg) (AID 2283801)
Summary of the method: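 HepG2 cells transiently transfected with GAL4-UAS reporter units including a zebrafish PPARg–GAL4 chimera, dosed 24 h with 3 nM 6-alpha-fluorotestosterone present. Reporter mRNA quantified by RT-PCR, FAM labelling, HpaI digestion and capillary electrophoresis; induction versus DMSO.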

[7] = biological target: mouse Peroxisome Proliferator-activated Receptor gamma (PPARg), Pparg (gene 19016) (UniProt P37238); experiment: ATG_mPPARg_XSP1: Attagene TRANS-FACTORIAL Multi-Species (XSP1) HepG2 Assay for mouse Peroxisome Proliferator-activated Receptor gamma (PPARg) (AID 2283802)
Summary of the method: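 HepG2 cells transiently transfected with GAL4-UAS reporter units driven by mouse PPARg–GAL4 chimera; 3 nM 6-alpha-fluorotestosterone present. After 24 h dosing, reporter mRNA quantified by RT-PCR, fluorescent labelling and capillary electrophoresis; gain of signal versus DMSO.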

[8] = ATG_M_06_XSP1: Attagene TRANS-FACTORIAL Multi-Species (XSP1) HepG2 Assay for M06 Transcription Factor (Internal Marker) (AID 2283790)
Summary of the method: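 Transfected HepG2 multi-reporter system treated 24 h in the presence of 3 nM 6-alpha-fluorotestosterone. The M06 internal marker transcript was quantified by RT-PCR with capillary electrophoresis as a background control, and gain of signal was scored versus DMSO.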

[9] = ATG_M_61_XSP1: Attagene TRANS-FACTORIAL Multi-Species (XSP1) HepG2 Assay for M61 Transcription Factor (Internal Marker) (AID 2283797)
Summary of the method: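 HepG2 cells transiently transfected with multiplexed GAL4-driven reporter units, dosed 24 h with 3 nM 6-alpha-fluorotestosterone present. Reporter mRNA quantified by RT-PCR, 6-FAM labelling, HpaI digestion and capillary electrophoresis; internal-marker background control, gain of signal versus DMSO.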

Sequence of AR (gene 367) (P10275 whole entry, looked up): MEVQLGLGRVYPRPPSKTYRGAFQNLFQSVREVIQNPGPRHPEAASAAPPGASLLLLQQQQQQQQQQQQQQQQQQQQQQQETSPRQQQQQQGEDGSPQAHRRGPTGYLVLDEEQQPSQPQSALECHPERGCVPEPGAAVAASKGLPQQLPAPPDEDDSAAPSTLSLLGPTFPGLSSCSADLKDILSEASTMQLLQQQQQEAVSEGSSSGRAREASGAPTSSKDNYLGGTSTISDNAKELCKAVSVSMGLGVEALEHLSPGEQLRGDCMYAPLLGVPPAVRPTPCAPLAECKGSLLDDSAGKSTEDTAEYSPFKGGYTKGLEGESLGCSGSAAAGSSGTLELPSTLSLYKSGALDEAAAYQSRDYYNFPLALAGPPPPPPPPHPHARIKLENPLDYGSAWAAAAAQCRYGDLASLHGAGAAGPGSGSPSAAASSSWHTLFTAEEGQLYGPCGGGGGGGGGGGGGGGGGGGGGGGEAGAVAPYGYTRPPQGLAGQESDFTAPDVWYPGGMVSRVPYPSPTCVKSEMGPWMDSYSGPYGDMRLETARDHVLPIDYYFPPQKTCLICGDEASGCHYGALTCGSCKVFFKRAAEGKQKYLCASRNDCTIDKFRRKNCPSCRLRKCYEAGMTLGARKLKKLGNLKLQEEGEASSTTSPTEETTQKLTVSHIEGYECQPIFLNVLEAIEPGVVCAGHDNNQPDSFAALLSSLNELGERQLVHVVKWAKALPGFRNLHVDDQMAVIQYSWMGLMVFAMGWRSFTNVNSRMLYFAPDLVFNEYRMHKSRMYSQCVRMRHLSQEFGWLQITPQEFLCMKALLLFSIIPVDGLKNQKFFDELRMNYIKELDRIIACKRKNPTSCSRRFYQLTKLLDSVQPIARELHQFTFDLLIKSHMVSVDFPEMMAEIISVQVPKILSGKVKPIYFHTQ
Sequence of mouse Peroxisome Proliferator-activated Receptor gamma (PPARg), Pparg (gene 19016) (P37238 whole entry, looked up, the tested form may be a part): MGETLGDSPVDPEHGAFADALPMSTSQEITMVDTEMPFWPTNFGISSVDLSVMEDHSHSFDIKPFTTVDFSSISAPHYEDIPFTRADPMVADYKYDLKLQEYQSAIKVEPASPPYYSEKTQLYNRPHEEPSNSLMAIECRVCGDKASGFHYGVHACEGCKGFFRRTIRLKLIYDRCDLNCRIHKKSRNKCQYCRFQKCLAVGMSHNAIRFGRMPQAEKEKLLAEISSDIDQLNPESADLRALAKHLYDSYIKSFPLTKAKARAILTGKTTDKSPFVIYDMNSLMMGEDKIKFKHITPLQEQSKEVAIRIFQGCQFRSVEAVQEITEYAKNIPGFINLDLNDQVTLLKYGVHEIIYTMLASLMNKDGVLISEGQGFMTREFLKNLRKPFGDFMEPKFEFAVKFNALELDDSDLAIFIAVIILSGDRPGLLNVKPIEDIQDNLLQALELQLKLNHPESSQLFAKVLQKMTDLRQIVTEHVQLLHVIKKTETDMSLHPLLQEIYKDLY
Sequence of Peroxisome proliferator-activated receptor gamma (Homo sapiens) (P37231 whole entry, looked up, the tested form may be a part): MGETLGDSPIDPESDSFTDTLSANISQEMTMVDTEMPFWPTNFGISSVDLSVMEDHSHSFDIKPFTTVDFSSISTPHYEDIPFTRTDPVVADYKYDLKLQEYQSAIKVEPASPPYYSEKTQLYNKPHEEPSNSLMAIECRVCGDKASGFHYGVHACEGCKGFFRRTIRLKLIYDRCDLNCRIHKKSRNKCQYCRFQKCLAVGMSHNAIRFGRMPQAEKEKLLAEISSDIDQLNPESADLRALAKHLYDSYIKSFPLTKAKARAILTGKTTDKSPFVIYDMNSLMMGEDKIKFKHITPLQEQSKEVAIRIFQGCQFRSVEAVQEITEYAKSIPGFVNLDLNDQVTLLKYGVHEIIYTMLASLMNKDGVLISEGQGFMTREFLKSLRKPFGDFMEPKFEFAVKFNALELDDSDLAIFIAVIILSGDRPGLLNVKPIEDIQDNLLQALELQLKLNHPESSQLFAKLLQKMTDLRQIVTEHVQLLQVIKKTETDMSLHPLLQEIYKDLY
Sequence of Estrogen receptor beta (Homo sapiens) (Q92731 whole entry, looked up, the tested form may be a part): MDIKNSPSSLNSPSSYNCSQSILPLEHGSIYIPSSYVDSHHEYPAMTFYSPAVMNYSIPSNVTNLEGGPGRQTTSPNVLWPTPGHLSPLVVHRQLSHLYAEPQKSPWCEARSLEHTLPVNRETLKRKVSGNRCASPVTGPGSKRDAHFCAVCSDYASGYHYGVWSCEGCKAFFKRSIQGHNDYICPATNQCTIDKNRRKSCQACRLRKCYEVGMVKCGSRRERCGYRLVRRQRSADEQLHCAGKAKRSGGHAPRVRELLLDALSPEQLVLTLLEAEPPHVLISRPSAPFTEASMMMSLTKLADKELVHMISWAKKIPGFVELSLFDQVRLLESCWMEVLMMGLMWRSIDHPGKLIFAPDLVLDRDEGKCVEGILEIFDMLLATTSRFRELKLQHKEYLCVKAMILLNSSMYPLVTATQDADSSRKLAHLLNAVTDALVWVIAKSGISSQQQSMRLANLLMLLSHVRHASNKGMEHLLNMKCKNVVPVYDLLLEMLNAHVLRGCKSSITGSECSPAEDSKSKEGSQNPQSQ
Sequence of GAL4 Transcription Factor (Internal Marker), GAL4 (gene 855828) (P04386 whole entry, looked up, the tested form may be a part): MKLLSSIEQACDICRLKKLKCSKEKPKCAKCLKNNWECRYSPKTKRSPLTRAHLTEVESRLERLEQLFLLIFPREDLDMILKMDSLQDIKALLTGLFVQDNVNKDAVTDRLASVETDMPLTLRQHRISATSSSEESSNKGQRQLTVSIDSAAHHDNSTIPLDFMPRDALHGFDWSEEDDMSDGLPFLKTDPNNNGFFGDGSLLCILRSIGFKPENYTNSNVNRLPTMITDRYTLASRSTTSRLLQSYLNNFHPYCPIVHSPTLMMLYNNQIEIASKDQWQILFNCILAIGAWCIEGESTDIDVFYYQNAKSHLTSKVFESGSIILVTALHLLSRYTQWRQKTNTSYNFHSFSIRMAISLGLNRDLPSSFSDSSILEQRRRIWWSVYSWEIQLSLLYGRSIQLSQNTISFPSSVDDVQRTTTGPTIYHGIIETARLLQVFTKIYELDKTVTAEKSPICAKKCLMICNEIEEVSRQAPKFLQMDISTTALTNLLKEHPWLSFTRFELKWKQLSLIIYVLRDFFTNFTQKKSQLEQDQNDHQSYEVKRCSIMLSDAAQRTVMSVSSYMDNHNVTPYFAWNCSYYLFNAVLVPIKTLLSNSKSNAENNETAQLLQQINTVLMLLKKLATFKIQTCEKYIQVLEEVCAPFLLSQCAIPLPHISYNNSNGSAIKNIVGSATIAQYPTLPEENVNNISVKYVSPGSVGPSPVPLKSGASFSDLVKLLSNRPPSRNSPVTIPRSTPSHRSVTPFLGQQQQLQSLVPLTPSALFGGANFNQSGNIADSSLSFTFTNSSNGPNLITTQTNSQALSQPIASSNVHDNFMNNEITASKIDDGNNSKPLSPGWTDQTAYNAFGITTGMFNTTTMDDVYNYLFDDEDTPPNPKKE

With `CC(C)N1C(=O)N(c2ccccc2)CSC1=NC(C)(C)C` the AC50 (AR (gene 367)) was 50 µM (active).
In the case of `CC1(C)C(C=C(Cl)Cl)C1C(=O)OC(C#N)c1cccc(Oc2ccccc2)c1` (stereo not drawn), the AC50 [1] is reported as 66.8 µM (active), the outcome [2] is reported as “inactive” and the outcome [3] is reported as “inactive”. The outcome [4] was “inactive”, the AC50 [5] was 4.23 µM (active) and the AC50 [6] was 3.54 µM (active). The AC50 [7] was 13.5 µM (active).
With `CCN(CC)C(=O)C(C)Oc1cccc2ccccc12` (stereo not drawn) the AC50 [1] was 100 µM (active), the outcome [8] was “inactive” and the outcome [9] was “inactive”. For the same molecule, the AC50 [5] was 48.4 µM (active), the outcome [6] was “inactive” and the AC50 [7] was 20.7 µM (active).
With `CCOc1cc(C(C)(C)C)ccc1C1COC(c2c(F)cccc2F)=N1` (stereo not drawn) the AC50 (AR (gene 367)) was 13.2 µM (active).
For `Clc1cccc(C(Cl)(Cl)Cl)n1`, the outcome (AR (gene 367)) was “inactive”.
For `COC(=O)c1c(C(F)F)nc(C(F)(F)F)c(C2=NCCS2)c1CC(C)C`, the outcome (AR (gene 367)) was “inactive”.
With `Cc1cnc(C2=NC(C)(C(C)C)C(=O)N2)c(C(=O)O)c1` (stereo not drawn) the outcome (AR (gene 367)) was “inactive”.
